A selection: hits, their analogues and other compounds. The true share with any hit is near 1.8%.
USP7 inh: blocks human USP7 ubiquitin-rhodamine cleavage. Q93009. AID 1645854. purified USP7, Ub-rhodamine cleavage fluorescence. inhibition, % at 20 µM. actives 0.3% (n = 47,000)
UCHL1 block: inhibitors of human UCHL1 deubiquitinase. P09936. purified UCHL1, Ub-rhodamine cleavage fluorescence. inhibition, % at 20 µM. actives 0.2% (n = 47,000). AID 1645859
OTUD3 block: blocks human OTUD3 ubiquitin-rhodamine cleavage. Q5T2D3. purified OTUD3, Ub-rhodamine fluorescence, 2 h. inhibition, % at 25 µM. actives 0.7% (n = 47,000). AID 1645858
USP10 block: inhibitors of human USP10 deubiquitinase | Q14694 | inhibition, % at 20 µM | actives 1.1% (n = 47,000) | purified USP10, Ub-rhodamine fluorescence, 60 min
Active calls of the source: *. Cut-off read from the data, not from the text of the source: active = inhibition above about 30%; inactive = the rest.

SMILES	USP7 inh	UCHL1 block	OTUD3 block	USP10 block
COc1ccccc1CNC(=O)CCCCn1c(=O)c2ccccc2n(Cc2ccccc2C#N)c1=O	1.0	0.8	22.1	28.4
COc1ccc(CNc2ccc(C(=O)OCc3ccccc3F)cc2S(=O)(=O)Nc2cccc(OC)c2)cc1	6.0	2.1	-6.3	32.6*
COc1cc2c(C#N)c(N3CCCC3)nc3c2c(n1)NC(C)(c1ccc(-c2ccccc2)cc1)N3 (stereo not given)	34.6*	16.9	-47.0	-7.2
CC(C)(C)c1cc(C(=O)N2CCOCC2c2ccn[nH]2)n[nH]1 (stereo not given)	0.1	-7.0	-14.1	-2.0
COc1ccc(CNC(=O)CCCc2nnc3c(=O)n(-c4cc(C)cc(C)c4)ccn23)cc1	20.3	5.8	24.1	35.3*
CC(C)C(=O)NCCc1cc2nc(-c3ccncc3)ccn2n1	1.9	-4.9	-1.3	-0.3
COc1ccc(NC(=O)Nc2cccc(-c3nnc(-c4ccccc4)o3)c2)cc1OC	15.6	6.7	18.6	5.5
Cc1ccc(N(Cc2nc3nc(C)c(Cl)c(C)n3n2)C(=O)c2ccco2)cc1	-2.3	-2.4	2.1	0.0
O=C(C(Cc1c[nH]c2ccccc12)N1CCS(=O)(=O)CC1)N1CCN(c2ccccc2)CC1 (stereo not given)	0.9	1.9	-0.7	-0.9
COc1cccc(C(=O)Cn2c(=O)n(CCCC(=O)NCc3ccco3)c(=O)c3ccc(Cl)cc32)c1	-5.9	-0.7	0.1	24.4
CN1C(=O)COc2cc(-c3noc(C(=O)N4CCCCCC4)n3)ccc21	-17.9	4.5	5.5	0.2
Cc1nc(-c2noc(-c3cccc(F)c3)n2)cn1CC(=O)Nc1ccccc1	-33.5	17.6	-6.2	62.3*
O=C(O)CCn1c(=O)[nH]c2cc3c(cc2c1=O)OCO3	-0.1	-2.8	-4.2	-3.7
COc1ccc(Nc2nc3c(S(=O)(=O)c4ccc(C)cc4)nnn3c3ccsc23)c(OC)c1	14.0	8.3	12.6	37.8*
COc1ccc(Cl)cc1NC(=O)Cn1c(=O)n(CCCC(=O)NCc2ccc(C)cc2)c(=O)c2sccc21	18.4	3.7	6.6	69.4*
Cc1ncncc1C(=O)N1CCCC(C)(c2ncc(Cc3cccc(F)c3)o2)C1 (stereo not given)	0.6	3.6	82.3*	2.1
CCOc1ccc(NC(=O)Cn2c(=O)n(CCC(=O)NCc3ccco3)c(=O)c3ccccc32)cc1	-0.3	7.9	10.8	44.6*
N#Cc1cccc(NC(=O)C2Cc3ccccc3CN2S(=O)(=O)c2ccccc2)c1 (stereo not given)	7.9	4.7	8.3	2.3
COc1cccc(NC(=O)Cn2c(=O)n(-c3ccccc3)c3ncccc32)c1	0.1	-0.1	1.6	-5.4
O=C1C=C(O)c2c(O)cc(O)cc2C1=O	85.0*	94.4*	98.8*	79.0*
O=C(Oc1cc(O)cc2c1C[C@@H](OC(=O)c1cc(O)c(O)c(O)c1)[C@@H](c1cc(O)c(O)c(O)c1)O2)c1cc(O)c(O)c(O)c1	15.2	11.0	72.9*	-9.9
CCN(CC)C(=O)c1sc(NC(=O)c2cc(-c3ccccc3Cl)nc3ccccc23)c(C(N)=O)c1C	7.8	4.9	-14.2	44.0*
Cc1nc(-c2ccc(C(=O)Nc3ccc(F)cc3)cc2)cs1	34.2*	10.1	10.4	24.1
Cc1ccccc1NC(=O)Cn1c(=O)n(-c2ccc(CC(=O)NCCc3ccccc3)cc2)c(=O)c2sccc21	31.7*	8.0	29.3	51.0*
CNC(=O)c1cc2c(nc1N(C)C)CCN(c1ncc(F)cn1)CC2	-0.3	1.7	8.3	-0.5
SMILES	USP7 inh	UCHL1 block	OTUD3 block	USP10 block
COc1ccc(CCNC(=O)Cn2c(=O)c3sccc3n(Cc3cccc(Cl)c3)c2=O)cc1OC	1.0	1.2	9.9	-0.6
O=C1c2ccccc2C(=O)c2c(O)c(O)cc(O)c21	1.8	45.4*	-139.7	-2.9
O=C(O)[C@H](Cc1ccc(O)cc1)NC(=O)[C@H](Cc1ccccc1)n1c(=O)[nH]c2ccccc2c1=O	2.6	0.8	2.5	5.0
COc1ccccc1NC1c2ncccc2C(=O)N1Cc1ccccc1 (stereo not given)	0.0	1.4	-6.6	-3.9
CN1CCN(C(=O)CN2C(=O)C3CCCCN3c3ccc(C(=O)N4CCCC4)cc32)CC1 (stereo not given)	-5.0	-6.5	-25.8	-3.0
CCOc1ccc(-c2nnc(NC(=O)C3CCN(S(=O)(=O)c4ccc5c(c4)CCC5)CC3)o2)cc1	22.7	8.7	25.7	43.8*
COc1cc(C(=O)OCc2csc(-c3ccccc3)n2)ccc1OCC(=O)Nc1ccc(F)cc1	-54.8	0.5	36.0*	-5.7
O=C(Cc1ccc(-n2c(=O)c3sccc3n(Cc3ccc(F)cc3)c2=O)cc1)NCCc1ccccc1	22.3	0.0	-7.8	37.3*
COc1ccc([C@H]2N(C(=O)c3cc4ccccc4c(=O)[nH]3)CCC[C@]23CCC(=O)N3)cc1	5.7	0.2	9.9	0.6

Screening data deposited in PubChem by Buhrlage Lab, Dana-Farber Cancer Institute and Novartis Institutes for BioMedical Research (Cambridge, Mass).
